Source: the supplement of paper PMC11732987, “Enantioselective OTUD7B fragment discovery through chemoproteomics screening and high-throughput optimisation” (Communications Chemistry, 2025)

molecular target: T1, VCPIP1 (UniProt Q96JH7); test: log2 ratio of Biotin-Ahx-Ub-VS probe labelling (fragment/DMSO); higher = less target engagement (more negative = stronger competition), active = hit call of the paper (q ≤ 0.05, log2 ratio ≤ -1); settings: compound concentration: 200 uM; treatment time: 3 h
T1 sequence (whole entry): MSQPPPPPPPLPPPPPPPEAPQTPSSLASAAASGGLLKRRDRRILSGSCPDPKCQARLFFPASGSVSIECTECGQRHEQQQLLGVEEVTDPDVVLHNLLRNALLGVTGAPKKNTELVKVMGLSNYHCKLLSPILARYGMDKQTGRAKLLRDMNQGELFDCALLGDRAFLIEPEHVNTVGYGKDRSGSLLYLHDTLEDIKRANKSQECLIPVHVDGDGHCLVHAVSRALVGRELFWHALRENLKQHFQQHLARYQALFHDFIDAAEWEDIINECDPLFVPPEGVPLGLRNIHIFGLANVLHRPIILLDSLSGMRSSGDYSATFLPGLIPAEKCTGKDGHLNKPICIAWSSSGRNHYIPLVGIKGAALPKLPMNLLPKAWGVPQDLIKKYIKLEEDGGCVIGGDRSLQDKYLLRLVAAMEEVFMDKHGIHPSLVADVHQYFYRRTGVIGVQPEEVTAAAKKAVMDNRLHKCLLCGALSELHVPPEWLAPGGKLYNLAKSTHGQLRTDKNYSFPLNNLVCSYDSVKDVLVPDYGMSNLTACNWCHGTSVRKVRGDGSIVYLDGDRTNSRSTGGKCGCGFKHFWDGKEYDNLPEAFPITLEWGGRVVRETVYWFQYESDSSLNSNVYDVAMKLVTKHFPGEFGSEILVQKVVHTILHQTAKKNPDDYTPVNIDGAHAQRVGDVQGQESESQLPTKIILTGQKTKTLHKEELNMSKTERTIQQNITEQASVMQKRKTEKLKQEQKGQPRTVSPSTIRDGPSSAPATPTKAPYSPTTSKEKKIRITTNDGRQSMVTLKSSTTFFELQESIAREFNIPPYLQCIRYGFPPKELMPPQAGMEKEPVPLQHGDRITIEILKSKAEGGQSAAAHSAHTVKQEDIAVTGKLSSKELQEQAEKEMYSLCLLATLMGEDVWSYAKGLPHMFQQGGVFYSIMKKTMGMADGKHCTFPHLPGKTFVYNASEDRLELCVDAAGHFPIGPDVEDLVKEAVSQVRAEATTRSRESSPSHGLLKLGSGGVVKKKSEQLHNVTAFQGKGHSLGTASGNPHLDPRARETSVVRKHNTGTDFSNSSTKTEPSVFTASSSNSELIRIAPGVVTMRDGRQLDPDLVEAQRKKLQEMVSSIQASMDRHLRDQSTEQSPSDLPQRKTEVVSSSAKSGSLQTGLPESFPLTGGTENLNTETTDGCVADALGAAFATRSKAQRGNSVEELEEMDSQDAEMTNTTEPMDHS
Experimental: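 Competitive ABPP in HEK293T cell lysate. Lysates were treated with each chloroacetamide fragment at 200 µM for 3 h, then with Biotin-Ahx-Ub-VS (0.5 µM, 1 h), NeutrAvidin-enriched and analysed by diaPASEF LC-MS/MS. Protein LFQ was median-normalised; average log2 ratio is fragment/DMSO from an unpaired t-test (n=3 treated, n=44 DMSO). Hits: q ≤ 0.05, log2 ratio ≤ -1, unique peptides ≥ 2.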

log2 ratio of Biotin-Ahx-Ub-VS probe labelling, active:
COc1cc(Cl)c(C)cc1NC(=O)CCl -1.24
Cc1ccc(-c2nnc(C)[nH]2)c(NC(=O)CCl)c1 -2.55
O=C(CCl)N1CCC(OCc2ccccc2F)CC1 -2.86
Cc1ccccc1OCC(=O)N1CCN(C(=O)CCl)CC1 -1.16
O=C(CCl)Nc1ccc(F)cc1Cl -1.05
O=C(CCl)N1CCCC1c1ccsc1 (stereo not given) -1.07
CC(NC(=O)CCl)c1csc(-c2ccccc2)n1.Cl (stereo not given) -2.16
CN1C(=O)c2ccc(NC(=O)CCl)cc2C1=O -2.49
CS(=O)(=O)c1ccc(CNC(=O)CCl)cc1 -1.22
Cl.Cn1nc2c(c1CNC(=O)CCl)CCCC2 -1.63
O=C(CCl)N1CCCC2CCCCC21 (stereo not given) -2.13
Cl.Cn1ncc2c1CCCC2NC(=O)CCl (stereo not given) -1.7
Cl.O=C(CCl)NCCN1CCc2ccccc21 -1.9
Cc1ccccc1CN(C)C(=O)CCl -1.46
Cc1ccc(N(CCC#N)C(=O)CCl)cc1C -2.17
COc1ccc(-c2csc(NC(=O)CCl)n2)cc1 -1.46
O=C(CCl)N1CCOC(c2cccc(F)c2)C1 (stereo not given) -1.67
O=C(CCl)Nc1cc2c(cc1Cl)OCCCO2 -2.71
Cc1ccc(CC(CO)CNC(=O)CCl)cc1 (stereo not given) -2.23
COc1ccc(CN(C)C(=O)CCl)cc1 -1.54

log2 ratio of Biotin-Ahx-Ub-VS probe labelling, inactive:
COc1ccccc1C(C)NC(=O)CCl (stereo not given) -0.998
CC(NC(=O)CCl)c1cc2n(n1)CCCC2.Cl (stereo not given) -0.662
O=C(CCl)N1CCC2(CCC(O)CC2)CC1 -0.183
Cc1ccccc1C1(CNC(=O)CCl)CCOCC1 -0.843
NC(=O)C(Cc1ccccc1)NC(=O)CCl (stereo not given) -0.38
CC(C)n1nccc1NC(=O)CCl -0.897
Cc1nc(CN2CCCN(C(=O)CCl)CC2)no1.Cl -0.1
NC(=O)C1CCCCN1C(=O)CCl (stereo not given) -0.253
CC(c1ccccc1)N(C)C(=O)CCl (stereo not given) -0.328
Cl.O=C(CCl)N1CCc2ncncc2C1 -0.0226
O=C(CCl)N1CCc2ccccc2C(O)C1 (stereo not given) -0.506
CCN(C(=O)CCl)C1CCS(=O)(=O)C1 (stereo not given) 0.0777
Cc1cccnc1NC(=O)C1CCN(C(=O)CCl)CC1.Cl -0.543
CCN(C(=O)CCl)C1CCCCC1 -0.114
O=C(O)C1Cc2ccccc2CN1C(=O)CCl (stereo not given) -0.368
O=C(CCl)N1CC2(CCOCC2)C1 -0.356
Cl.O=C(CN1CCN(C(=O)CCl)CC1)Nc1ccc(F)cc1 -0.257
Cc1ccc(CN(C)C(=O)CCl)o1 -0.13
Cc1conc1C1CN(C(=O)CCl)C1 -0.949
O=C(CCl)NC1CCCCNC1=O (stereo not given) -0.603
